We go through 53 compounds from PubChem BioAssay AID463254 (National Center for Advancing Translational Sciences (NCATS), 2010).

Molecules are shown by their SMILES. Out of some 330,000 compounds screened, about 40 (0.01%) were called active. Where a call stands in place of a potency, no number is given. Calls come from the whole dose curve; as a rule, active = well fitted inhibition curve with a large enough effect; inconclusive = small, poorly fitted or top-dose-only effect, or effect the other way; inactive = flat fitted curve, though single readings scatter. The sample as a whole holds a higher share of actives than the screen did.
Potency is the fitted concentration of half-maximal effect.

Ubiquitin carboxyl-terminal hydrolase 2 (Homo sapiens), sequence (O75604 whole entry, looked up): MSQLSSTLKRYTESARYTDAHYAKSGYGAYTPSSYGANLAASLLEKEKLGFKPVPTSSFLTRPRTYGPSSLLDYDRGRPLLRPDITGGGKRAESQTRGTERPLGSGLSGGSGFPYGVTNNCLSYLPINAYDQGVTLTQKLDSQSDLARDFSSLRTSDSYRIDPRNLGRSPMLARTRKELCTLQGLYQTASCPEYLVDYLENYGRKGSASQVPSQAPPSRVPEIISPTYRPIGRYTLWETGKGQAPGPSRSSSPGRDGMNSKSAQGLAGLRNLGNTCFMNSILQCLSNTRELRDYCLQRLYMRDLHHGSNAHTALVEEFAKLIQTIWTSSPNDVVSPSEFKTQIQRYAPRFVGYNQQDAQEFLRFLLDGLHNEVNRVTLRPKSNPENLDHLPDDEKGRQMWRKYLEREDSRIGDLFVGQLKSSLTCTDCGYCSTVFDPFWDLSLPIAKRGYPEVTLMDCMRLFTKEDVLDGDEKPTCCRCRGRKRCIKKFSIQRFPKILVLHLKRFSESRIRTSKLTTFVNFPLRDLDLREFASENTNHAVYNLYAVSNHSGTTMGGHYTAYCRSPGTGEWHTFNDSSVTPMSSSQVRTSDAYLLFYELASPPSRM

This test addresses Ubiquitin carboxyl-terminal hydrolase 2 (Homo sapiens) (UniProt O75604). As to the kind of experiment: qHTS Assay for Inhibitors of Ubiquitin-specific Protease USP2a Using CHOP2 as the Reporter. To be noted: USP2 core, Ub-CHOP2 coupled fluorogenic reporter, 485/531; series mostly up to 38.3 µM. The source says:
NIH Molecular Libraries Screening Centers Network [MLSCN] NIH Chemical Genomics Center [NCGC] MLSCN Grant: XO1-MH079852-01 PI Name: Nicholson, Ben. Progenra Inc, Malvern, PA NCGC Assay Overview: Homeostasis of cellular proteins is maintained through a combination of synthesis and degradation. The pathway that accounts for the majority of protein degradation is the ubiquitin-proteasomal pathway. Ubiquitin (Ub) is highly conserved in all cells and the generation of a multi-Ub chain typically targets proteins for degradation by the proteasome. However, ubiquitination is highly reversible and dynamic. Deubiquitination, the reverse process, is catalyzed through the action of enzymes referred to as isopeptidases or deubiquitinating enzymes (DUBs). This group of enzymes is collectively responsible for maintaining adequate pools of free ubiquitin and regulating the ubiquitination status of cellular proteins. The class of DUBs referred to as the ubiquitin-specific proteases (USP) family functions endoproteolytically to cleave Ub chains from a wide range of protein substrates. USP2a deubiquitinates fatty acid synthase (FASN) which has recently been identified as an emerging oncology target. To identify inhibitors of USP2a a cell-free assay was employed. […] The reporter enzyme chosen is an enterokinase called CHOP2, which is activated when the Ub is cleaved by USP2. The free and now activated reporter can subsequently act on its reporter substrate. Thus, this coupled assay gives a fluorescent read-out at excitation/emission wavelengths of 485/531. The assay was developed by Progenra, Inc. and has been licensed for sale by LifeSensors, Inc. as Ub-CHOP2-Reporter-Kit (#PR1101).
NCGC Assay Protocol Summary: The assay buffer, prepared fresh at the day of the assay, contains 20mM Tris-HCl pH 8.0, 2mM CaCl2, 2mM beta-Mercaptoethanol, 0.05% CHAPS. 3ul of 20nM (10nM final) USP2 core, which is stored on ice, is dispensed into a medium-binding black solid Kalypsys 1,536 well plate using the Kalypsys dispenser. The assay plate is then pinned with 23nL compound with the Kalypsys pintool in columns 5-48. The controls are pinned as follows: column 1 two-fold dilutions of 2M NEM in duplicate; column 2 2M NEM (final concentration 38.2mM); column 3&4 DMSO. The assay plate is incubated at RT for 30min. Subsequently, 1.5uL of 100nM (25nM final) Ub-CHOP2 and 1.5uL of 100nM (25nM final) Reporter Substrate (both stored on ice and protected from light) were dispensed into the plate using the Kalypsys dispenser. Plates were read after 60min RT incubation on a ViewLux (Perkin Elmer) plate reader using the following wavelengths Ex 485nm /Em 531nm. Data were normalized to the to AC100 inhibition (NEM). Concentration-response curves were fitted to the normalized data and the concentration-response curves were then classified based on curve quality (r2), response magnitude and degree of measured activity. The time zero reading was used to flag fluorescence artifacts. Keywords: ubiquitination, deubiquitination, proteases, profluorescent, MLSMR, MLPCN, NIH Roadmap, qHTS, NCGC
On the technique in general: qHTS replaces the single test concentration by a dilution series.
Regarding `Cn1c(=O)c2cc(S(=O)(=O)NCCC(=O)Nc3ccc(F)cc3F)ccc2n(C)c1=O`, the activity change, negative = inhibition entry was “inactive”.
On to `CC(C)(C)NC(=O)CSC(=Nc1ccccc1F)NC#N`, for which the activity change, negative = inhibition result is “inactive”.
For `COc1ccc(OC)c(-c2c(=O)n(OCc3ccccc3Br)c3ccccc3[n+]2[O-])c1`, the activity change, negative = inhibition result was “inactive”.
With `CN(CCO)c1ccc(/C=N/Nc2nncc3ccccc23)cc1`, the activity change, negative = inhibition entry was “inactive”.
With `CN(C)/C=C(/C(=O)c1ccc(Cl)cc1)S(=O)(=O)c1ccccc1`, the activity change, negative = inhibition entry is “inactive”.
Consider `CCN(CC)CCN1C(=O)C(=O)/C(=C(/O)c2cnn(-c3ccccc3)c2C)C1c1cccs1` (stereo not drawn), for which the activity change, negative = inhibition entry was “inactive”.
Turning to `CCCCN(Cc1ccccc1)C(=O)C1CCN(Cc2sccc2C)CC1`, the activity change, negative = inhibition entry is “inactive”.
In the case of `C#CCOCCOCCOCCNc1nc(N2CCN(C(=O)C([C@@H](C)O)n3cc([C@@H](N)CCCCN)nn3)CC2)nc(N2CCN(C(=O)[C@H](CCCCN)n3cc(CN)nn3)CC2)n1` (stereo partly drawn), the activity change, negative = inhibition entry was “inactive”.
For `COC(=O)c1ccc(COc2ccc(/C=C/C(=O)c3ccc(OC)c(CSCC(=O)O)c3)cc2OC)cc1`, the Potency was 10 µM (active).
In the case of `COc1ccc(C(CC(=O)Nc2ccc(C)cc2)NC(=O)C(F)(F)F)cc1` (stereo not drawn), the activity change, negative = inhibition entry is “inactive”.
`O=c1c2ccccc2[nH]c(=S)n1CCN1CCC(=C(c2ccc(F)cc2)c2ccc(F)cc2)CC1`: the activity change, negative = inhibition entry is “inactive”.
The same measure, in the same setting: then `Cn1nnnc1NCc1ccc(Cl)c(Cl)c1`, with “inactive”.
For the compound `Cc1c(C)c(C)c(S(=O)(=O)NCCc2ccccn2)c(C)c1C`, the activity change, negative = inhibition result is “inactive”.
Regarding `Cc1c(C=O)c2ccccn2c1C(=O)c1ccncc1`, the activity change, negative = inhibition result is “inactive”.
Still for that read-out and setting: in the case of `c1ccc2c(c1)C(=NC1CCCCC1)NC2=NC1CCCCC1` it was “inactive”.
On the same count and under the same terms, then `CCN(CC(=O)Nc1ccc(NC(C)=O)cc1)C(=O)C1CC(=O)N(Cc2ccc(C)cc2)C1` (stereo not drawn), with “inactive”.
Take `CN(C)CCCNc1c2c(c(C#N)c3nc4ccccc4n13)CCC2`: the activity change, negative = inhibition result was “inactive”.
Same read-out and setting: then `COc1ccc(-c2nc3cc(C)ccn3c2NC2CCCCC2)cc1SC1CCCCC1`, with “inactive”; and `CCC(C)c1ccc(NC(=S)NCc2ccccn2)cc1` (stereo not drawn), with “inactive”; and `Cc1ccc(NS(=O)(=O)c2ccc3c(c2)CC(=O)N3)cc1Cl`, with “inactive”.
Take `CC1(C)CC(=O)c2cc(OCC(=O)NCC3CCCO3)ccc2O1` (stereo not drawn): the activity change, negative = inhibition entry is “inactive”.
`COc1ccc(C(=O)N2CCc3cc(OC)c(OC)cc3C2c2cccc([N+](=O)[O-])c2)cc1` (stereo not drawn): the activity change, negative = inhibition entry is “inactive”.
In the case of `[O-][n+]1c2c(nn1-c1ccc(Cl)c(Cl)c1)-c1nonc1CC2`, the activity change, negative = inhibition result was “inactive”.
Regarding `C=CC(COCc1ccccc1)N(Cc1ccccc1)S(=O)(=O)c1ccccc1Br` (stereo not drawn), the activity change, negative = inhibition entry was “inactive”.
As for `Cc1cc(N2CCN(c3ccc(F)cc3)CC2)n2ncnc2n1`, the activity change, negative = inhibition entry was “inactive”.
Consider `O=C(O)c1cc2c(cc1NC(=O)c1c(F)cccc1Cl)OCCCO2`, for which the activity change, negative = inhibition result was “inactive”.
The same measure, in the same setting: in the case of `Cc1ccc(-n2nc(C)c(C(=O)O)c2-n2cccc2)cc1` it was “inactive”; in that of `Cc1ccc(NC(=O)CCC(=O)c2ccc(Br)cc2)cc1`, “inactive”; in that of `Cc1nc(NC2=NC(C(=O)Nc3ccc(Cl)cc3)CC(=O)N2)nc2ccccc12` (stereo not drawn), “inactive”.
For the compound `CCC(C)N1CC(=O)N2Cc3[nH]c4ccccc4c3C[C@H]2C1=O` (stereo partly drawn), the activity change, negative = inhibition result was “inactive”.
The same measure, in the same setting: then `O=C(CN1CCOCC1)N1CCCc2c1c(=O)oc1ccc(OCc3ccccc3)cc21`, with “inactive”.
On to `O=S(=O)(NC1CCN(S(=O)(=O)c2ccc3c(c2)OCCO3)CC1)c1c(F)cccc1F`, for which the activity change, negative = inhibition result is “inactive”.
The same measure, in the same setting: then `CC(=O)N[C@@H](C)C(=O)N1CCC(n2nccc2NC(=O)CCCc2ccccc2)CC1`, with “inactive”.
For `COc1cccc(-c2nnc(NC(=O)c3ccc(S(=O)(=O)N(CC(C)C)CC(C)C)cc3)o2)c1`, the activity change, negative = inhibition result was “inactive”.
In the case of `COc1ccc(C(=O)NCC2CCCCC2)cc1S(=O)(=O)N1CCCC1`, the activity change, negative = inhibition result is “inactive”.
The same measure, in the same setting: then `C=CCN(c1ccc(C(N)=O)cc1)S(C)(=O)=O`, with “inactive”.
In the case of `O=C(Nc1cccc(Cl)c1)c1cncn1-c1ccc(F)cc1`, the activity change, negative = inhibition entry is “inactive”.
Still for that read-out and setting: in the case of `Cc1ccc(NC(=O)CC2C(=O)N(Cc3ccccc3)C(=S)N2NC(=O)c2cccc(F)c2)c(C)c1` (stereo not drawn) it was “inactive”; in that of `CCCOc1ccc(C(=O)C(CCC(CNCC)C(=O)c2ccc(OCCC)cc2)CNCC)cc1` (stereo not drawn), “inactive”; in that of `Cc1ccc(N(Cc2cc(=O)[nH]c3ccccc23)C(=O)CCl)cc1`, “inactive”.
As to `CC(C)(C)C(=O)NC1CC2CCCC(C1)N2C(=O)Nc1ccccc1F` (stereo not drawn), the activity change, negative = inhibition result was “inactive”.
Consider `Cc1cccc(C)c1NC(=O)C1(C)c2cccc[n+]2CC(=O)N1Cc1cccs1` (stereo not drawn), for which the activity change, negative = inhibition result was “inactive”.
Regarding `COc1ccc(Br)cc1CN(C)CC(=O)Nc1cc(Cl)cc(Cl)c1`, the activity change, negative = inhibition result is “inactive”.
For the compound `O=C(COC(=O)c1cccc(Cl)c1)NC1CCCCCCC1`, the activity change, negative = inhibition result was “inactive”.
Take `C=CCn1cc(Cl)cc(C(=O)Nc2ccccc2)c1=O`: the activity change, negative = inhibition result is “inactive”.
In the case of `Cc1ccc(C2(C(F)(F)F)N=C3Sc4cc(C)cc(C)c4N3C(=O)N2)cc1` (stereo not drawn), the activity change, negative = inhibition result is “inactive”.
Still for that read-out and setting: in the case of `Cc1cc(C(F)(F)F)c(C#N)c(SCC(=O)NC2CC2)n1` it was “inactive”; in that of `CCn1c(SC(C)C(=O)Nc2ccc(N3CCOCC3)cc2)nnc1-c1ccco1` (stereo not drawn), “inactive”.
The same measure, in the same setting: in the case of `Cc1ccc(NC(=O)C2CCC(C(C)(C)C)CC2)cc1S(=O)(=O)N1CCOCC1` (stereo not drawn) it was “inactive”.
`CCn1cc(C(=O)NCc2ccc(OC)cc2OC)c(=O)c2ccc(C)nc21`: the activity change, negative = inhibition result is “inactive”.
Consider `CCNC(=S)N(CCN(CC)CC)Cc1cc2cc3c(cc2[nH]c1=O)OCO3`, for which the activity change, negative = inhibition result was “inactive”.
On to `COc1ccc(-c2[nH]ncc2CN(Cc2nccn2C)C(C)C)cc1F`, for which the activity change, negative = inhibition entry was “inactive”.
Take `COc1ccc(Nc2ncc(C(=O)N3CCN(c4ccccc4OC)CC3)c3ccccc23)cc1`: the activity change, negative = inhibition result was “inactive”.
